Shown is part of a subset that was picked to be rich in hits.
TSG101-PTAP inh = TSG101-PTAP interaction inhibition, HIV-1 budding; Q99816; Fluorescence polarization, FITC-PTAP peptide/Tsg101, 20 min; Potency, µM (titrated, usually from 115 µM), hits mostly inhibitors; 44,000 tested, under 10 active; further: potency means the concentration at half of the fitted maximal effect; 0% is about no effect
Target sequence (Q99816 whole entry, looked up): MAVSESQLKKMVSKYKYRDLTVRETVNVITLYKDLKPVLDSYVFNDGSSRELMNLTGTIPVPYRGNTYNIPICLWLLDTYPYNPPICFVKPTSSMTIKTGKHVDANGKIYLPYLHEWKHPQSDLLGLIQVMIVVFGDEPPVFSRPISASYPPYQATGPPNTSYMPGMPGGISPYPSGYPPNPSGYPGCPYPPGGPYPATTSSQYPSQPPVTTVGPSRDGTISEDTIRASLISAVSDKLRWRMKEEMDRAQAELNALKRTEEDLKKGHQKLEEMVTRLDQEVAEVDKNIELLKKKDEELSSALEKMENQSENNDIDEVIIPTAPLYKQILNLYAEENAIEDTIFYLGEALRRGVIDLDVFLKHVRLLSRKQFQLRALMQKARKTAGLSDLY
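Steps: Tsg101 binding domain (10 uM final) in HEPES pH 7.5/NaCl/Tween 20/EDTA/TCEP; add compound; add FITC-PTAP peptide (50 nM final); incubate 20 min r.t.; read polarization.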
NTMT1 inh = inhibitors of human N-terminal methyltransferase NTMT1; NTMT1 MTase-Glo SAH luminescence, purified enzyme; actives 2.5% (n = 59,000); AID 1645870; Q9BV86; Potency, µM (highest dose often 114 µM), for the others: at the highest dose activity change, negative = inhibition, actives largely listed as inhibitors;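 further: potency means the concentration at half of the fitted maximal effect; plate controls were DMSO vehicle for no effect and no enzyme for full effect; nearly all actives have a fitted effect of over 65% in size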
Target sequence (Q9BV86 whole entry, looked up): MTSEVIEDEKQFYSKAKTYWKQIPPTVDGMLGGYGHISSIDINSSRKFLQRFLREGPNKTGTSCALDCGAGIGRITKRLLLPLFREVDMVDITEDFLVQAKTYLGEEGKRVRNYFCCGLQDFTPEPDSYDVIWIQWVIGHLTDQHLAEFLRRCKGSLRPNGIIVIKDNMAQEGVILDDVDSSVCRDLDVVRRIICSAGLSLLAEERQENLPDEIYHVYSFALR
HTT-AS promoter = HTT-AS promoter activation; AID 1508624; HEK293 HTT-AS promoter firefly luciferase reporter, 24 h; response scale: percent change from vehicle, -100% = no light; Potency, µM (doses to about 57.5 µM), for the others: top-dose activity change, positive = activation, hits mostly activators; actives 0.24% (n = 48,000); further: potency means the concentration at half of the fitted maximal effect; nearly all actives have a fitted effect of over 55% in size
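HEK293 luciferase promoter-reporter cells (2,500/well) plated 24 h, then compounds added at up to 57.5 uM final for 24 h at 37 °C. Firefly luminescence by Dual-Glo, normalized to vehicle (0%) and zero RLU (-100%).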
GALK inh = GALK (human) enzyme inhibition | recombinant GALK, Kinase-Glo ATP luminescence, 1 h | Potency, µM (doses to about 57.5 µM), for the others: top-dose activity, negative = inhibition, actives largely listed as inhibitors | 44,000 tested, under 10 active;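 further: plate controls were full GALK reaction for no effect and reaction lacking GALK for full effect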
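Luminescent ATP-depletion readout (Kinase-Glo Plus, 10 min) after 1 h RT reaction of 5 nM GALK, 35 uM ATP, 100 uM galactose, pH 8.0 HEPES buffer. Decreased kinase activity scored as inhibition.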
HTT promoter inh = inhibitors of huntingtin promoter activity; AID 1508623; HEK293 HTT promoter firefly luciferase reporter, 24 h; actives 0.93% (n = 48,000); Potency, µM (titrated, usually from 57.5 µM), for the others: at the top dose activity change, negative = inhibition, hits mostly inhibitors; further: potency means the concentration at half of the fitted maximal effect; nearly all actives have a fitted effect of over 50% in size
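Firefly luciferase signal from promoter-reporter HEK293 cells was scaled between vehicle (0%) and zero RLU (-100%). Compounds were tested at final concentrations of up to 57.5 uM over 24 h at 37 degrees C. PTC124 at 50 uM final served as control inhibitor.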
B2AR arrestin ag = agonists recruiting beta-arrestin to human beta2-adrenergic receptor; HTLA Tango cells, beta-arrestin recruitment, luciferase luminescence, 18 h; AID 1347077; P07550; 44,000 tested, under 10 active; Potency, µM (doses to about 46.1 µM), most hits filed as activators;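 further: potency means the concentration at half of the fitted maximal effect; 0% = DMSO and full agonism = EC100 isoproterenol or metaproterenol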
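Tango cells (recombinant beta2-AR, beta-arrestin, tTA-driven luciferase), 1500/well in DMEM 1% FBS, treated 18 h at 37 °C with compounds up to 46 µM; luciferin mix added, luminescence read after 15 min; %activity curves fitted and curve-classed.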
Active calls of the source: *; i = inactive; ? = inconclusive; / = no result given; ! = not confirmed by another sample; [ ] = dose if it differs, or a comment. The call rests on the fitted dose curve; in most records, active means well fitted curve in the direction sought with a large enough effect; inconclusive means small, poorly fitted or top-dose-only effect, or another doubt; inactive means no such curve, though single readings can be large; an effect the other way counts as inactive or inconclusive.

SMILES | TSG101-PTAP inh | NTMT1 inh | HTT-AS promoter | GALK inh | HTT promoter inh | B2AR arrestin ag
CCOc1ccc(NC(=O)c2ccc(F)c(S(=O)(=O)N(CC)Cc3ccccc3)c2)cc1 | i | 3.2% | -39.8% | -0.3% | 2µM* | i
COc1ccc(CCNC(=O)c2c(C)nn(-c3ccc(F)cc3)c2-n2cccc2)cc1OC | i | 20.0% | -34.3% | -1.3% | 20µM* | i
COc1cc(CN(C(=O)c2ccc(OC(C)C)cc2)c2ccccn2)cc(OC)c1OC | i | 15.9% | -54.1% | -4.8% | 15.8µM* | i
CCN(CCCNC(=O)c1cc2c(=O)[nH]c3ccc(C)cc3c2s1)Cc1ccccc1 | i | 50.1µM* | -25.8% | 7.3% | -20.9% | i
Cc1cc(-c2ccccc2)nc2c(C(=O)Nc3ccc(Cl)c(Cl)c3)cnn12 | / | -8.3% | / | / | / | /
Cc1cc2c(C(C)C)c(O)c(O)c(C=O)c2c(O)c1-c1c(C)cc2c(C(C)C)c(O)c(O)c(C=O)c2c1O | / | 20µM*! | -88.7% | / | ? | /
CC(=O)c1ccc(N2CCN(C(=O)Nc3cn(CC(C)C)c(=O)c4ccccc34)CC2)cc1 | i | 1.1% | -5.8% | -0.3% | 2.1% | i
COc1cccc(-c2nc3cc(NC(=O)c4ccc(C)c([N+](=O)[O-])c4)ccc3o2)c1 | / | 79.4µM* | / | / | / | /
CC(C)C[C@H](C(=O)O)c1cc(-c2ccc(C(F)(F)F)cc2)cc(-c2ccc(C(F)(F)F)cc2)c1 | / | -17.3%[57.5 µM] | / | / | / | /
CN(C)CCCNc1ccc(NC(=O)c2cccs2)cn1 | / | 8.8%[57.5 µM] | / | / | / | /
N#Cc1cc(NC(=O)Nc2nnc(-c3ccncc3)s2)ccc1F | / | -21.9% | / | / | / | /
Clc1cccc(-c2ccc3ncnc(NCc4cccs4)c3c2)c1 | / | -23.0% | / | / | / | /
Cc1cc(-c2ccc(C)c(S(=O)(=O)N3CCOc4ccc(Cl)cc43)c2)on1 | i | -6.2% | -34.6% | 5.5% | 28.2µM* | i
CN1CCC(c2c(O)cc(O)c3c(=O)cc(-c4ccccc4Cl)oc23)C1CO (stereo not given) | / | 50.1µM* | / | / | / | /
Cc1cccc(N2CCN(c3ncnc4c3nc3n4CCCCC3)CC2C)c1 (stereo not given) | i | -4.0% | -92.6% | 0.9% | 5.01µM* | i
CC(C)c1ccc(NC(=O)Cn2c(=O)oc3cc(S(=O)(=O)N4CCCC4)ccc32)cc1 | i | 0.3% | -47.8% | 5.1% | 14.1µM* | i
Cc1c(C(=O)OC2CCCCCC2)[nH]c2c1C(=O)CC(c1ccccc1)C2 (stereo not given) | i | 4.3% | -25.3% | -11.7% | ? | i
FC(F)(F)c1ccccc1-c1nc(NCC#Cc2cccnc2)c2ccccc2n1 | / | 13.3% | / | / | / | /
CNC(=O)c1c[nH]c2ccc(S(=O)(=O)Nc3cccc(Cl)c3C)cc2c1=O | i | -1.8% | -49.6% | 1.4% | -20.8% | i
O=S(=O)(Nc1nccs1)c1ccc(Nc2nc(-c3ccccc3)cs2)cc1 | / | 3.3%[57.5 µM] | / | / | / | /
CC(=O)C1CCC(=O)N1Cc1ccccc1 (stereo not given) | / | 4.1%[57.5 µM] | / | / | / | /
Cc1ccc(Cl)cc1N1CCN(C(=O)C2CCN(Cc3nc(-c4ccc(Cl)cc4)oc3C)CC2)CC1 | i | 1.0% | -32.2% | -1.2% | -18.4% | i
O=c1cc(-c2ccccc2)oc2ccccc12 | / | 100µM* | ? | / | 39.3%[116 µM] | /
Cc1c(C(=O)N(C)CC2CCCO2)[nH]c2c1C(=O)CC(c1ccco1)C2 (stereo not given) | / | -14.0% | / | / | / | /
COc1cc(OC)cc(C(=O)Nc2ccc3nc4n(c(=O)c3c2)CCCCC4)c1 | i | 44.7µM* | ? | 6.3% | 69.2% | i
SMILES | TSG101-PTAP inh | NTMT1 inh | HTT-AS promoter | GALK inh | HTT promoter inh | B2AR arrestin ag
Cc1cc(N[S+](=O)([O-])c2cc3c(cc2Cl)CCC(=O)N3)ccc1Br | / | -5.1%[57.5 µM] | / | / | / | /
Cc1c(-c2ccccc2)oc2c(C(=O)OCCN3CCCCC3)cccc2c1=O | / | ? | -19.4% | / | -7.2% | /
C[C@@H]1CN(CC(=O)N2CC(C)(C)c3ncc(Cc4ccc(F)cc4)cc32)[C@@H](CN2CCOC[C@H]2C)CN1 | / | 79.4µM*! | / | / | / | /
CC(C)OC(=O)OCOP(=O)(COC(C)Cn1cnc2c(N)ncnc21)OCOC(=O)OC(C)C (stereo not given) | / | 12.4% | / | / | / | /
CCOc1ccc(C(=O)Nc2ccc(S(=O)(=O)N(Cc3ccccc3)c3ccccc3)cc2)cc1 | i | 8.3% | -94.5% | -0.5% | 1.78µM* | i
CC(Oc1cc(-n2cnc3ccc(CN4CCN(C)CC4)cc32)sc1C(N)=O)c1ccccc1C(F)(F)F (stereo not given) | / | -18.0%[57.5 µM] | / | / | / | /
CCCCOc1ccc(CNC(=O)c2cc3n(n2)CCCN(Cc2ccc(C)cc2)C3=O)cc1 | i | 3.7% | -23.4% | -3.6% | 25.1µM* | i
CC(=O)c1ccccc1-c1ncc(C)c(NCc2ccc(-c3cccnc3)cc2)n1 | / | -4.8% | / | / | / | /
CN1CCC(Nc2ncc3ncnc(Nc4ccc(F)c(Cl)c4)c3n2)CC1 | / | 44.7µM* | -10.8% | / | -16.1% | /
Oc1ccc(/C=C/c2cc(O)cc(O)c2)cc1 | / | 44.7µM*! | ? | / | 7.0% | /
CCc1ccc(NC(=O)CSc2nnc3[nH]c(=O)cc(-c4ccccc4)n23)cc1 | i | -5.1% | 34.1% | -5.1% | 21.5% | i
COc1ccc(/C=C(\C#N)c2nc3ccccc3n2C)c(OC)c1 | i | ? | 3.55µM* | -2.7% | 65.8% | i
Cc1ccc(-c2ncn(-c3ccc(Nc4nccc(-c5cccc(N6CCOCC6)c5)n4)cc3)n2)cn1 | / | -8.4% | 1.22µM* | / | 68.5% | /
O[C@@H](COc1cccc2ncccc12)CN1CCN(C2c3ccccc3[C@@H]3[C@H](c4ccccc42)C3(F)F)CC1 (stereo not given in full) | / | 79.4µM*! | -34.1% | / | ? | /
CCCc1nc(C)c2c(=O)[nH]c(-c3cc(S(=O)(=O)N4CCN(CC)CC4)ccc3OCC)nn12 | / | 14.1µM*! | -90.0% | / | ? | /
COC(=O)C(NC(=O)CCc1c(C)nc2cc(-c3cccc(F)c3)nn2c1C)C(C)C (stereo not given) | i | 15.2% | -65.7% | 8.8% | 11.2µM* | i

Assay outcomes from PubChem.
